Results reported in PubChem BioAssay (EPA / NIEHS).
Results filed as inconclusive are left out. Active and inactive are the calls of the source. The calls were made as follows, unless noted: active = hit-call score of the fitted dose curve at least 0.9, where 1 is the maximum; inactive = score below 0.9.

Read-out: not listed separately
Experiment: BSK_SAg_SRB: Viability Assessment in the BioMAP Diversity Plus: SAg Assay (AID 2283096);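 also: cells read one day after compound addition; hits may be either gain or loss of signal compared with DMSO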
Conditions: primary human HUVEC with PBMC
Procedure, shortened: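 Total protein by sulforhodamine B staining, 24 h after dosing, in HUVEC–PBMC co-culture; DMSO-referenced bidirectional fitting.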
In the case of CC(C)CCCCCCCOC(=O)CCCCC(=O)OCCCCCCCC(C)C, the outcome is reported as “inactive”. For COc1cccc(-c2ccc(/C=C\CN3CCCCCC3)cc2Cl)c1, the AC50 was 27.2 µM (active). For O=C(O)c1cccc(N(Cc2cccnc2)c2ccc(OC(F)F)c(OC(F)F)c2)c1, the outcome was “inactive”. For O=C(NS(=O)(=O)/C=C/c1ccccc1)c1ccc(F)cc1Cl, the outcome was “inactive”. For CC(C)CC(C)(O)C#CC(C)(O)CC(C)C (stereo not drawn), the outcome was “inactive”. For NC(=O)NO, the outcome was “inactive”. In the case of CNCc1ccc(NC(=O)c2c[nH]c3c2C(=O)CCC3)cc1, the outcome is reported as “inactive”. With CC[C@H](C)C(=O)O[C@H]1C[C@@H](C)C=C2C=C[C@H](C)[C@H](CC[C@@H]3C[C@@H](O)CC(=O)O3)[C@H]21 the AC50 was 3.95 µM (active). In the case of CC(C)c1cccc(C(C)C)c1N1C(=O)c2ccc(O)cc2C1=O, the AC50 is reported as 19.3 µM (active). In the case of COc1ccc2sc(C(=O)Nc3nnn[nH]3)c(OC(C)C)c2c1, the AC50 is reported as 14.2 µM (active). With CCN(C(=O)c1cc(C)cc(OC[C@H](C)Nc2ccncc2)c1)C(C)C the outcome was “inactive”. With CCCCC(CC)COC(=O)c1ccc(C(=O)OCC(CC)CCCC)cc1 (stereo not drawn) the outcome was “inactive”. With O=c1[nH]c2ccc(S(=O)CCN3CCC(Cc4ccc(F)cc4)CC3)cc2o1 (stereo not drawn) the outcome was “inactive”. With O=C(O)CC(O)C(=O)O (stereo not drawn) the outcome was “inactive”. For COc1ccc(/C=C/S(=O)(=O)NC(=O)c2ccc(C)cc2Cl)cc1, the outcome was “inactive”. With CCOc1cccc(-n2cc(C(=O)N3CCN(c4cc(C(=O)O)c5ccccc5c4)CC3)nc2-c2ccc(C)cc2)c1 the AC50 was 14.1 µM (active). For Nc1ccc(Nc2ccccc2)cc1, the outcome was “inactive”. For O=C(O)c1cc(N=Nc2ccc(S(=O)(=O)Nc3ccccn3)cc2)ccc1O, the outcome was “inactive”. For CCOCCOCCOCCO, the outcome was “inactive”. With Cc1ccc(N)cc1O the outcome was “inactive”. With CNS(=O)(=O)c1cc(C(=O)N2CCC(CCN3C4CCC3CC(n3c(C)nc5ccccc53)C4)(c3cccc(F)c3)CC2)c(Cl)cc1F (stereo not drawn) the AC50 was 16.7 µM (active). In the case of O=C(OC[C@H]1O[C@@H](OC(=O)c2cc(O)c(O)c(OC(=O)c3cc(O)c(O)c(O)c3)c2)[C@H](OC(=O)c2cc(O)c(O)c(OC(=O)c3cc(O)c(O)c(O)c3)c2)[C@@H](OC(=O)c2cc(O)c(O)c(OC(=O)c3cc(O)c(O)c(O)c3)c2)[C@@H]1OC(=O)c1cc(O)c(O)c(OC(=O)c2cc(O)c(O)c(O)c2)c1)c1cc(O)c(O)c(OC(=O)c2cc(O)c(O)c(O)c2)c1, the AC50 is reported as 9.72 µM (active). With O=C1CCC(N2C(=O)c3ccccc3C2=O)C(=O)N1 (stereo not drawn) the outcome was “inactive”. For O=C(O)c1cccc(Oc2ccccc2)c1, the outcome was “inactive”. In the case of C=CCCCCCCCCC(=O)O, the outcome is reported as “inactive”. With On1ccccc1=S the outcome was “inactive”. For COC(=O)c1c(Cl)c(Cl)c(C(=O)OC)c(Cl)c1Cl, the outcome was “inactive”. In the case of Cn1c(=O)cc(Oc2ccc(F)cc2F)c2cnc(NCC(C)(C)O)nc21, the outcome is reported as “inactive”. With COc1ccc(-n2nc(C(F)F)cc2-c2ccc(S(C)=O)cc2)cc1 (stereo not drawn) the outcome was “inactive”.

Molecular target: human CYP1A2, CYP1A2 (gene 1544) (UniProt P05177)
Sequence (P05177 whole entry, looked up): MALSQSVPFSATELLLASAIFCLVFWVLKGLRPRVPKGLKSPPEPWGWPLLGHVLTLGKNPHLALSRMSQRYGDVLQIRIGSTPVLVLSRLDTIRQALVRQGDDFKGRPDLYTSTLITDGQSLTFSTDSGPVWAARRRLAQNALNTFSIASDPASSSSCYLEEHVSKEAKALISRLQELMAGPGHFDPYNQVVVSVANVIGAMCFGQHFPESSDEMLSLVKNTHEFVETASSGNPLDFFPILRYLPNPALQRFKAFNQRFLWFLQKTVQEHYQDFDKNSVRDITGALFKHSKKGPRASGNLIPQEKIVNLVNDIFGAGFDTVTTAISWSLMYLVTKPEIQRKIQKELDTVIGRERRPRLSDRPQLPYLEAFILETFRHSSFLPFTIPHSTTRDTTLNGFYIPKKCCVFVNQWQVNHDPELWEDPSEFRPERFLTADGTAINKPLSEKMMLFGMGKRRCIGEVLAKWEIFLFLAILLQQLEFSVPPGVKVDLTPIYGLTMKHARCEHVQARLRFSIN
Experiment: NVS_ADME_hCYP1A2: NovaScreen (NVS) CYP450-related Enzyme Activity (ADME) Assay for human CYP1A2 (AID 2283102; active = hit-call score of the fitted dose curve at least 0.9, where 1 is the maximum;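 as to AC50: fluorescence from turnover of a fluorogenic substrate by recombinant insect-cell CYP1A2; potency for inhibition since loss of fluorescence marks reduced CYP1A2 activity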)
Conditions: not given
Procedure, shortened: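 Inhibition scored as decrease in fluorescent product versus acetonitrile negative control. Enzyme: insect-cell recombinant human CYP1A2, substrate-specific, cell-free. Reading at 0.5 h; 10 uM duplicate initial screen with positive and negative controls on every plate.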
For CCCCCCc1ccc(O)cc1O, the outcome was “inactive”. In the case of Nc1ccc(Nc2ccccc2)cc1, the AC50 is reported as 15.1 µM (active). With O=C(OC[C@H]1O[C@@H](OC(=O)c2cc(O)c(O)c(OC(=O)c3cc(O)c(O)c(O)c3)c2)[C@H](OC(=O)c2cc(O)c(O)c(OC(=O)c3cc(O)c(O)c(O)c3)c2)[C@@H](OC(=O)c2cc(O)c(O)c(OC(=O)c3cc(O)c(O)c(O)c3)c2)[C@@H]1OC(=O)c1cc(O)c(O)c(OC(=O)c2cc(O)c(O)c(O)c2)c1)c1cc(O)c(O)c(OC(=O)c2cc(O)c(O)c(O)c2)c1 the AC50 was 2.01 µM (active). With COC(=O)c1c(Cl)c(Cl)c(C(=O)OC)c(Cl)c1Cl the AC50 was 8.47 µM (active).

Molecular target: human CYP2D6, CYP2D6 (gene 1565) (UniProt P10635)
Sequence (P10635 whole entry, looked up): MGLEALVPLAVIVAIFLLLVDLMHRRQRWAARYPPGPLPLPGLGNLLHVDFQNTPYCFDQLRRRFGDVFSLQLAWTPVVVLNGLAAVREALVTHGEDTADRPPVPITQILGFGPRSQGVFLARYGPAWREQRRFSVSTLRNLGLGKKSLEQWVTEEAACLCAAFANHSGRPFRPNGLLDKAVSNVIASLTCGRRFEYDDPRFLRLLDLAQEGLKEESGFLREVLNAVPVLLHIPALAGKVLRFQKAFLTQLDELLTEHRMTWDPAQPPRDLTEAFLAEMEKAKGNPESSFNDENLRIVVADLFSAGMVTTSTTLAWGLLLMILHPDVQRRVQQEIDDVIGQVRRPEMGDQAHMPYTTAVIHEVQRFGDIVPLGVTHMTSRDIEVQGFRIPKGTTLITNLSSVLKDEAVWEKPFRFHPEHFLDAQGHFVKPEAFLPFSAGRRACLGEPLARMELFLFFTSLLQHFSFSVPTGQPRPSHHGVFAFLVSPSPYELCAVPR
Experiment: NVS_ADME_hCYP2D6: NovaScreen (NVS) CYP450-related Enzyme Activity (ADME) Assay for human CYP2D6 (AID 2283107; active = hit-call score of the fitted dose curve at least 0.9, where 1 is the maximum)
Conditions: not given
Procedure, shortened: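 Biochemical fluorescence assay, insect-cell-derived enzyme. Read at 1 h; inhibition taken from loss of signal against acetonitrile. Screened at 10 uM in duplicate, with concentration series for actives.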
With CC(C)c1cccc(C(C)C)c1N1C(=O)c2ccc(O)cc2C1=O the outcome was “inactive”. For O=c1[nH]c2ccc(S(=O)CCN3CCC(Cc4ccc(F)cc4)CC3)cc2o1 (stereo not drawn), the AC50 was 1.3 µM (active). For CCCCCCc1ccc(O)cc1O, the AC50 was 8.17 µM (active). For Nc1ccc(Nc2ccccc2)cc1, the AC50 was 13.8 µM (active). With Cc1ccc(N)cc1O the AC50 was 3.9 µM (active).

Molecular target: human CYP2C9, CYP2C9 (gene 1559) (UniProt P11712)
Sequence (P11712 whole entry, looked up): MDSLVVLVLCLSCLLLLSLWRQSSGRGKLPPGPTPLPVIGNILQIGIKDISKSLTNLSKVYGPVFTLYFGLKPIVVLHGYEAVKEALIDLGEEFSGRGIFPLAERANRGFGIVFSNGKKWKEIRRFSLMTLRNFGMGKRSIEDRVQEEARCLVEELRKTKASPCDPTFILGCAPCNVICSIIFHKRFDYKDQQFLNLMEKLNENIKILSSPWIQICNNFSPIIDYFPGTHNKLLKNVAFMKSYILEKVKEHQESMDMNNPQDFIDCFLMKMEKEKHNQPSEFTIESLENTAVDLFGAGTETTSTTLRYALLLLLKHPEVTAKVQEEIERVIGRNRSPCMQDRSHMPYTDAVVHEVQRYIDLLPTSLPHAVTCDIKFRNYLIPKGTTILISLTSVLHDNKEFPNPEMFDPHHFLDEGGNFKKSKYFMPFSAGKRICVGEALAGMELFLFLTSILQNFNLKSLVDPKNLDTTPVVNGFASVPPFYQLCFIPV
Experiment: NVS_ADME_hCYP2C9: NovaScreen (NVS) CYP450-related Enzyme Activity (ADME) Assay for human CYP2C9 (AID 2283108; active = hit-call score of the fitted dose curve at least 0.9, where 1 is the maximum)
Conditions: not given
Procedure, shortened: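 Fluorescence readout of CYP2C9 activity (SF9-expressed human enzyme) at 0.75 h. The primary screen used 10 uM in duplicate, with concentration-response follow-up for actives; acetonitrile was the negative control.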
With O=C(O)c1cccc(N(Cc2cccnc2)c2ccc(OC(F)F)c(OC(F)F)c2)c1 the AC50 was 6.14 µM (active). In the case of O=C(NS(=O)(=O)/C=C/c1ccccc1)c1ccc(F)cc1Cl, the AC50 is reported as 6.85 µM (active). In the case of CC(C)c1cccc(C(C)C)c1N1C(=O)c2ccc(O)cc2C1=O, the AC50 is reported as 4.78 µM (active). For CCN(C(=O)c1cc(C)cc(OC[C@H](C)Nc2ccncc2)c1)C(C)C, the AC50 was 4.5 µM (active). For CCCCCCc1ccc(O)cc1O, the AC50 was 10 µM (active). For COc1ccc(/C=C/S(=O)(=O)NC(=O)c2ccc(C)cc2Cl)cc1, the AC50 was 12.7 µM (active). In the case of Nc1ccc(Nc2ccccc2)cc1, the AC50 is reported as 16.1 µM (active). With Cc1ccc(N)cc1O the AC50 was 5.95 µM (active). For CNS(=O)(=O)c1cc(C(=O)N2CCC(CCN3C4CCC3CC(n3c(C)nc5ccccc53)C4)(c3cccc(F)c3)CC2)c(Cl)cc1F (stereo not drawn), the AC50 was 6.52 µM (active). In the case of O=C(OC[C@H]1O[C@@H](OC(=O)c2cc(O)c(O)c(OC(=O)c3cc(O)c(O)c(O)c3)c2)[C@H](OC(=O)c2cc(O)c(O)c(OC(=O)c3cc(O)c(O)c(O)c3)c2)[C@@H](OC(=O)c2cc(O)c(O)c(OC(=O)c3cc(O)c(O)c(O)c3)c2)[C@@H]1OC(=O)c1cc(O)c(O)c(OC(=O)c2cc(O)c(O)c(O)c2)c1)c1cc(O)c(O)c(OC(=O)c2cc(O)c(O)c(O)c2)c1, the AC50 is reported as 3.05 µM (active).
